This note sets out measurements from PubChem BioAssay (Tox21).

A number with no mark means an inactive call. Inconclusive results are not listed. Activity calls are given as the source filed them. Unless noted, calls come from the whole dose curve.

A short description of test [1]: Nuclear factor erythroid 2-related factor 2/antioxidant responsive element (Nrf2/ARE) small molecule agonists: qHTS cell viability counter screen in human keratinocytes (AID 1919968; active = well fitted curve in the direction sought with a large enough effect in the repeat runs; an effect the other way counts as inactive or inconclusive; note: nearly all actives have a fitted effect of over 55% in size; note: potency is the fitted concentration of half-maximal effect). In outline: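 Parallel cytotoxicity read: KeratinoSens HaCaT cells, compound treatment 23 h, viability by CellTiter-Fluor fluorescence 1 h post-reagent.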
The nature of test [2]: Nuclear factor erythroid 2-related factor 2/antioxidant responsive element (Nrf2/ARE) small molecule agonists: luciferase reporter gene qHTS assay in human keratinocytes (AID 1919969). Note: nearly all actives have a fitted effect of over 35% in size. Note: potency is the fitted concentration of half-maximal effect.
Test [3] addresses Gonadotropin-releasing hormone receptor (Homo sapiens) (UniProt P30968). As to the kind of experiment: Human gonadotropin-releasing hormone receptor (GnRHR) small molecule agonists, calcium flux assay in GnRHR-HEK293 cells (AID 1920063). Note: nearly all actives have a fitted effect of over 35% in size. Put shortly:
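Calcium flux, agonist mode, human GnRHR stably integrated in HEK293; dye 1 h at 37 C before compound; Ex/Em=480/540 kinetic read, 3 min; 15 concentrations, triplicate.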

Test [4] deals with KiSS-1 receptor (Homo sapiens) (UniProt Q969F8). In words: Human kisspeptin (KISS1R) small molecule agonists, calcium flux assay in KISS1R-HEK293 cells (AID 1920064; active = well fitted curve in the direction sought with a large enough effect in the repeat runs; an effect the other way counts as inactive or inconclusive). Put shortly: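 Triplicate 15-concentration series were applied to dye-loaded human KISS1R HEK293 cells, and agonist-evoked calcium fluorescence was captured for 3 min.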
The nature of test [5]: G protein-coupled receptor (GPCR) small molecule agonists, calcium flux assay: HEK293 wild type cell line counter screen (AID 1920065). Put shortly:
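Non-specific calcium responders were flagged by adding DMSO-dissolved compounds to dye-loaded cells and reading 480/540 nm fluorescence each second for 3 min; ATP served as positive control.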

Test [6] in a line: p53 small molecule agonists, cell-based qHTS assay with human liver microsomes (AID 1963577).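 Note: p53 response element beta-lactamase reporter cells with liver microsomes plus NADPH.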 In outline:
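Reporter activation was measured by LiveBLAzer fluorescence intensity in p53RE-bla cells, which had been exposed to compounds for 16 h at 37 C alongside 0.5 mg/mL human liver microsomes and 0.5 mg/mL NADPH (final concentrations).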

Test [7] is described as follows: p53 small molecule agonists, cell-based qHTS assay with human liver microsomes: qHTS cell viability counter screen (AID 1963579). Note: nearly all actives have a fitted effect of over 45% in size. In outline:
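HLM-supplemented (0.5 mg/mL final) and NADPH-supplemented (0.5 mg/mL final) p53RE-bla cultures, 4,000 cells per well, were dosed with compounds in DMSO for 16 h at 37 C; luminescent ATP detection (CellTiter-Glo, 30 min, room temperature) quantified surviving cells.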

Test [8] in a line: p53 small molecule agonists, cell-based qHTS assay with rat liver microsomes: qHTS cell viability counter screen (AID 1963580). Note: nearly all actives have a fitted effect of over 45% in size. Put shortly: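 After the beta-lactamase ratio was read, CellTiter-Glo was added to the same wells and luminescence measured at 30 min; cells had been treated 16 h at 37 C with compounds, rat liver microsomes and NADPH (0.5 mg/mL final each).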
Test [9] in a line: p53 small molecule agonists, cell-based qHTS assay: qHTS cell viability counter screen (AID 1963581). Note: nearly all actives have a fitted effect of over 45% in size. In outline: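 Multiplexed with the reporter read, a CellTiter-Glo step (30 min, room temperature) gauges ATP-based viability of HCT-116 p53RE-bla cells after 16 h compound incubation at 37 C.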
The nature of test [10]: p53 small molecule agonists, cell-based qHTS assay (AID 1963582; active = well fitted activation curve with a large enough effect in the signal ratio in the repeat runs, not every such curve was filed as active; the % refers to the signal ratio). In outline: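 Beta-lactamase reporter cells (p53RE-bla) treated with compounds for 16 h at 37 C; FRET substrate, 2 h, room temperature; fluorescence intensity.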
Test [11] addresses 5-hydroxytryptamine receptor 2A (Homo sapiens) (UniProt P28223). In words: 5-hydroxytryptamine receptor 2A (HTR2A) small molecule agonists, cell-based qHTS assay (AID 1963587). Note: nearly all actives have a fitted effect of over 30% in size. Put shortly: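 CHO cells stably expressing human HTR2A, plated 18 h, loaded with calcium dye 1 h at 37 C. Agonist mode: compounds added and intracellular calcium fluorescence recorded kinetically for 2 min at 1 sec intervals.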

The target in test [12] is Muscarinic acetylcholine receptor M1 (Homo sapiens) (UniProt P11229). As to the kind of experiment: Cholinergic receptor muscarinic 1 (CHRM1) small molecule antagonists, cell-based qHTS assay (AID 1963588). Note: nearly all actives have a fitted effect of over 40% in size. In outline: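 Compounds were tested at 15 concentrations in three independent runs. Dye-loaded CHRM1-CHO cells were exposed 5 min at room temperature before stimulation by acetylcholine added at 50nM. Intracellular calcium was read kinetically on FDSS for 3 min.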

Test [13] shares this target. As to the kind of experiment: Cholinergic receptor muscarinic 1 (CHRM1) small molecule agonists, cell-based qHTS assay (AID 1963589). Note: nearly all actives have a fitted effect of over 35% in size. Put shortly:
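qHTS, 15-point titration, 3 independent runs: compounds pin-transferred onto dye-loaded CHRM1-CHO cells (human M1), calcium fluorescence followed every second to detect agonism.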

Test [14] can be described thus: cAMP Responsive Elements (CRE) small molecule agonists, cell-based qHTS assay (AID 1963590). Put shortly: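 Quantitative HTS for CRE agonists: HEK 293T CRE-bla cells, overnight plating, 3 h compound incubation at 37 C/5% CO2, then 2 h room-temperature LiveBLAzer B/G FRET substrate loading.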
A short description of test [15]: cAMP Responsive Elements (CRE) small molecule antagonists, cell-based qHTS assay (AID 1963591; active = well fitted inhibition curve with a large enough effect in the signal ratio in the repeat runs, not every such curve was filed as active; the % refers to the signal ratio). In outline:
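Fluorescence intensity from cleaved LiveBLAzer B/G substrate (2 h, room temperature) quantified CRE-bla activity in HEK 293T cells exposed 3 h to compound with 0.25 uM final NKH477.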

For test [16], the target named is D(2) dopamine receptor (Homo sapiens) (UniProt P14416). As to the kind of experiment: Dopamine D2 receptor (DRD2) small molecule agonists, cell-based qHTS assay (AID 1963594). Note: nearly all actives have a fitted effect of over 35% in size. In outline:
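HEK293 cells stably expressing human DRD2, pre-treated with PDE inhibitor Ro20-1724 (0.1 mM final) and compound 10 min at room temperature, then stimulated with NKH477 (200nM […]) for 30 min. cAMP read by HTRF (665/620 nm).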

Test [17] has the same target. As to the kind of experiment: Dopamine D2 receptor (DRD2) small molecule antagonists, cell-based qHTS assay (AID 1963595; active = well fitted inhibition curve with a large enough effect in the signal ratio in the repeat runs, with a control signal flat; the % refers to the signal ratio). In outline: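 Cells were plated and grown for 24 h at 37 °C. Ro20-1724 (0.1 mM final) went in first, then compound for 10 min. NKH477 (200 nM) with quinpirole (12 nM) followed for 30 min at RT, then HTRF detection reagents for 1 h.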
For test [18], the target named is 5-hydroxytryptamine receptor 2A (Homo sapiens) (UniProt P28223). In words: 5-hydroxytryptamine receptor 2A (HTR2A) small molecule antagonists, cell-based qHTS assay (AID 1963586). Note: nearly all actives have a fitted effect of over 45% in size. Note: potency is the fitted concentration of half-maximal effect. Put shortly: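 CHO cells stably expressing human HTR2A were plated for 18 h at 37 C, then loaded with calcium dye for 1 h. Compounds were preincubated 5 min at room temperature before DOI (4 nM solution) was added. Kinetic fluorescence was read for 3 min.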

Test [19] addresses Beta-2 adrenergic receptor (Homo sapiens) (UniProt P07550). In words: Adrenergic beta2 receptor (ADRB2) small molecule antagonists, cell-based qHTS assay (AID 1963592). For activity change, negative = inhibition: series mostly up to about 92 µM. Note: nearly all actives have a fitted effect of over 50% in size. Note: potency is the fitted concentration of half-maximal effect. In outline: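 Assay format: CHO-ADRB2 cells, 18-20hr seeding at 37C/5% CO2, then compound plus 1nM isoproterenol agonist mix for 0.5hr RT. Homogeneous time-resolved fluorescence cAMP detection after 1hr, expressed as 665/615 nm ratio.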
% is set by controls: 0 for no effect and ±100 for the full control effect.

Gonadotropin-releasing hormone receptor (Homo sapiens), sequence (P30968 whole entry, looked up): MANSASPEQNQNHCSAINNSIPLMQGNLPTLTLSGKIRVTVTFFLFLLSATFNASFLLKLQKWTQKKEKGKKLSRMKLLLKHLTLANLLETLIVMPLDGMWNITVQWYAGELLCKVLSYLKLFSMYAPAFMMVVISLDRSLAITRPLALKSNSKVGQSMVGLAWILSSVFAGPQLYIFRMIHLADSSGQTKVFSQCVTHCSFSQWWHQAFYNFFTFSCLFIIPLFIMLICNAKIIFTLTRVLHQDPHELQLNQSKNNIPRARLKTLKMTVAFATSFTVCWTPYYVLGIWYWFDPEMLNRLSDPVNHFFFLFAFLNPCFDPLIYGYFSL
5-hydroxytryptamine receptor 2A (Homo sapiens), sequence (P28223 whole entry, looked up): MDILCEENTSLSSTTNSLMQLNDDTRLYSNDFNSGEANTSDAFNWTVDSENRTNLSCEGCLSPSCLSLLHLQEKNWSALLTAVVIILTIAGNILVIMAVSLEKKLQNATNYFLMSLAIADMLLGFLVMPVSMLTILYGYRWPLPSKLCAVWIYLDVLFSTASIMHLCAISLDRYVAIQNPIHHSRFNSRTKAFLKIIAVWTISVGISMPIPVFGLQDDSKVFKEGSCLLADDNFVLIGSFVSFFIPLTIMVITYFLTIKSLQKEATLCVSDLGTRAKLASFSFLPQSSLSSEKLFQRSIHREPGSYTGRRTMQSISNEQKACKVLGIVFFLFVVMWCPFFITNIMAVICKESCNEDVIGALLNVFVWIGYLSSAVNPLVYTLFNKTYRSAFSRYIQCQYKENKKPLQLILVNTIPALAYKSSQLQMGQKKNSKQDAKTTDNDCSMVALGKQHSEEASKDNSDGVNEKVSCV
Beta-2 adrenergic receptor (Homo sapiens), sequence (P07550 whole entry, looked up): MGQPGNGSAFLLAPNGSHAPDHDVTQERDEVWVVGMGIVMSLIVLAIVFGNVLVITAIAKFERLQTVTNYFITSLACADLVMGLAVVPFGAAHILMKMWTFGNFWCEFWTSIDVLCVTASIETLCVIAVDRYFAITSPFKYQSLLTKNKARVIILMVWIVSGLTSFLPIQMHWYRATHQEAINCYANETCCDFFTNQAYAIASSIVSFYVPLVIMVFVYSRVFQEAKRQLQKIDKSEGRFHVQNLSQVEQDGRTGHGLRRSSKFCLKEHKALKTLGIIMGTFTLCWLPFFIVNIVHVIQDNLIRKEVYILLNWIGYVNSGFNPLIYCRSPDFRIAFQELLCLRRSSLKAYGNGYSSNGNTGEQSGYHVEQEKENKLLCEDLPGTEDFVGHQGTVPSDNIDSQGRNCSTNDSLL
KiSS-1 receptor (Homo sapiens), sequence (Q969F8 whole entry, looked up): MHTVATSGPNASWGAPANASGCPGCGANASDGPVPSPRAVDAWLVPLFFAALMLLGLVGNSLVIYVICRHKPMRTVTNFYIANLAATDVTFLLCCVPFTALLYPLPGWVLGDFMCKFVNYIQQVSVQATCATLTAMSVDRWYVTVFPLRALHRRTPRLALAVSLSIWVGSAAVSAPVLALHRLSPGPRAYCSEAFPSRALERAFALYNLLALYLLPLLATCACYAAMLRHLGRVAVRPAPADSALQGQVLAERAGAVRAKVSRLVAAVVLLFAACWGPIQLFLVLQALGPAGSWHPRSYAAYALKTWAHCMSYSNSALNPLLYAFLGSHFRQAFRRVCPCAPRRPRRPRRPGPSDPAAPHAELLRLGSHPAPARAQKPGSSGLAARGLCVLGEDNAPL
D(2) dopamine receptor (Homo sapiens), sequence (P14416 whole entry, looked up): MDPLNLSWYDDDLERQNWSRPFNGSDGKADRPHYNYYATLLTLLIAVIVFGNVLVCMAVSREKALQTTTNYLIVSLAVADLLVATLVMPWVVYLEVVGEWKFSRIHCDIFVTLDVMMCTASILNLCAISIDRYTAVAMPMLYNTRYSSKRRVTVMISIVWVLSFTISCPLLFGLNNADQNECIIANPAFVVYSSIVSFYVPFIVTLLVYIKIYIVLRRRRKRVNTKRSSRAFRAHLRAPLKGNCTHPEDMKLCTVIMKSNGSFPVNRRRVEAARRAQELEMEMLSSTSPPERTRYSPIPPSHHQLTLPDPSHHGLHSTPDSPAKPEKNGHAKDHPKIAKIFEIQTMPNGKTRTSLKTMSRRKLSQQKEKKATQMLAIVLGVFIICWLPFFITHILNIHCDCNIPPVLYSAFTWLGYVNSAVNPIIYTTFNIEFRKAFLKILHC
Muscarinic acetylcholine receptor M1 (Homo sapiens), sequence (P11229 whole entry, looked up): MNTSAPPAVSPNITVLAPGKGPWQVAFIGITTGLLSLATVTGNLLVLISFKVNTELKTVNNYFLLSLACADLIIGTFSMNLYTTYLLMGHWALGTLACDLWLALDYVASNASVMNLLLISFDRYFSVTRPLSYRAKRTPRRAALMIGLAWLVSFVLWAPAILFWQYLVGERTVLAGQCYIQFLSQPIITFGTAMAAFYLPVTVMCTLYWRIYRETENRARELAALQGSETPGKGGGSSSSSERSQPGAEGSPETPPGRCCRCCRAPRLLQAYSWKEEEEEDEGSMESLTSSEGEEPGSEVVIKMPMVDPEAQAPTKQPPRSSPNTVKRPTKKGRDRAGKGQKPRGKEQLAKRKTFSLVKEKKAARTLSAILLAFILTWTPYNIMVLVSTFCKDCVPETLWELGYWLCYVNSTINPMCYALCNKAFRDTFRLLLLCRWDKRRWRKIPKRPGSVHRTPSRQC

With `Cc1cc2c(cc1S(N)(=O)=O)S(=O)(=O)CCC2`, the Potency entry in test [1], in test [2], in [3], in test [6], in test [7] and in test [8] was “inactive” throughout. In addition, the Potency entry in [9], in test [10], in test [11], in test [12], in test [13] and in test [14] was “inactive” each time. The Potency result in test [15], in test [16] and in test [17] was “inactive” throughout. Besides, the result in [4] and in [5] was inactive.
On to `O=C(O)Cc1ccc2c(c1)C(=O)c1ccccc1CO2`, for which the Potency result in test [1], in [2], in [3], in [6], in test [7] and in test [8] was “inactive” throughout. Besides, the Potency entry in test [9], in test [18], in [11], in test [13], in [19] and in test [17] was “inactive” each time. Moreover, the result in [4] and in [5] was inactive.
For the compound `OC(CCN1CCCC1)(c1ccccc1)C1CCCCC1` (stereo not given), the Potency entry in [1], in test [2], in test [3], in [6], in test [7] and in [8] was “inactive” throughout. In addition, the Potency entry in test [10], in test [18], in test [11], in test [12], in test [13] and in [14] was “inactive” each time. Besides, the Potency entry in test [16] and in [17] was “inactive” throughout. In addition, the result in [4] and in test [5] was inactive.
In the case of `c1cc(N(CC2CO2)CC2CO2)ccc1Cc1ccc(N(CC2CO2)CC2CO2)cc1` (stereo not given), the results for the Potency in [1] and in [2] were 43.3 µM (active) and 21.7 µM (active), respectively. The Potency entry in [3], in [6], in test [7], in test [8], in test [9] and in test [11] was “inactive” throughout. Further, the Potency result in test [13], in test [16] and in [17] was “inactive” each time. In addition, the outcome in test [4] and in [5] was inactive.
For the compound `O=C(O)C1(C(=O)O)CCC1.[NH2-].[NH2-].[Pt+2]`, the Potency entry in test [1], in [2], in [3], in test [6], in test [7] and in test [8] was “inactive” in each case. The Potency entry in [10], in test [18], in [11], in test [14], in test [19] and in test [17] was “inactive” throughout. For the same compound, the outcome in test [4] and in test [5] was inactive.
For the compound `O[C@@H](CNC[C@H](O)[C@H]1CCc2cc(F)ccc2O1)[C@@H]1CCc2cc(F)ccc2O1`, the Potency in test [1] is 23.7 µM (active); in test [18], 18.3 µM (active); in test [19], 0.15 µM (active). In addition, the Potency entry in test [2], in test [3], in [6], in [7], in test [8] and in test [12] was “inactive” throughout. Moreover, the Potency entry in [14], in test [15] and in test [16] was “inactive” throughout. Moreover, the outcome in test [4] and in test [5] was inactive.
As for `CCCCN1C=CN(C)C1`, the activity change, negative = cytotoxicity in test [1] was 3.2% [at 19 µM]; in test [7], -6.5% [at 13.5 µM]; in test [8] it was 1.05% [at 13.5 µM]; in [9], -5.52% [at 13.5 µM]. In addition, the activity, positive = activation in [2] was 5.6% [at 19 µM]. Also, in [3], the activity change is 1.08% [at 11.8 µM, stronger effect = higher value]. Further, the activation is 2.8% [at 15.8 µM] in test [4]; 0.0752% [at 11.8 µM] in test [5]; -0.103% [at 13.5 µM] in test [6]; 7.66% [at 15.9 µM] in test [11]; 4.26% [at 15.8 µM] in test [13]; -0.578% [at 19 µM] in test [14]. For the same compound, in test [16], the activation is 0.42% [at 19 µM]. Also, the activity, negative = inhibition in test [12] was 0.644% [at 12.6 µM]. In addition, the activity change, negative = inhibition in [15] was -0.722% [at 18.9 µM]; in test [19] it was 3.2% [at 19 µM]; in test [17] it was 2.35% [at 18.9 µM].
